# Data published in PubChem BioAssay (NCATS).
# Inconclusive results are not listed. Values without a mark were called inactive. Active and inactive are the calls of the source. Calls follow the shape of the full dose curve; tested in HEK293 reporter line.
# Assay: qHTS for Inhibitors of the Functional Ribonucleoprotein Complex (vRNP) of Lassa (LASV) Arenavirus: LASV Primary Screen - GLuc reporter signal (AID 1347082); also: nearly all actives have a fitted effect of over 60% in size
# Conditions: LASV minigenome vRNP, Gaussia luciferase reporter; series mostly up to 57.5 µM; activity change, negative = inhibition: at the top concentration
# % is scaled to controls: 0 for no effect and ±100 for the full control effect; potency is read from the fitted curve at half-maximal effect.
SMILES,"activity change, negative = inhibition",Potency
COc1cc2c(=O)c(-c3ccc(O)cc3)coc2cc1OC1OC(CO)C(O)C(O)C1O (stereo not given),1.03%,–
CC1=C2C(=O)OC(c3ccoc3)C2(C)CCC1 (stereo not given),-4.52%,–
O=C(/C=C/c1ccc(O)c(O)c1)c1ccc(O)cc1O,1%,–
CCOC(=O)[C@H]1O[C@H]1C(=O)N[C@@H](CC(C)C)C(=O)NCCC(C)C,-0.175%,–
C/C(=C/CCC(C)[C@H]1CC[C@@]2(C)C3=C(CC[C@]12C)[C@@]1(C)CCC(=O)C(C)(C)[C@@H]1CC3)C(=O)O (stereo not given in full),3.34%,–
C[C@]12CCC(=O)C=C1[C@@H]1CC1[C@H]1[C@H]3[C@@H]4C[C@H]4[C@@]4(CCC(=O)O4)[C@@]3(C)CC[C@H]12 (stereo not given in full),-8.9%,–
CCOC(=O)[C@H](CCc1ccccc1)N[C@@H](C)C(=O)N1CCCC1C(=O)O (stereo not given in full),29.5%,–
[3H]C([3H])([3H])C(O)(CCC[C@@H](C)C1CC[C@H]2/C(=C/C=C3/C[C@@H](O)CCC3=C)CCC[C@]12C)C([3H])([3H])[3H] (stereo not given in full),-5.14%,–
CC1(C)C2CC1[C@@](C)(O)[C@H](O)C2 (stereo not given in full),-12.4%,–
C[C@@H]1CC[C@@]23COC(=O)C2=CCC[C@@H]3[C@@]1(C)CC/C(=C/CO)CO,-6.53%,–
CC(C)CCCCCCCCCCCCC(=O)NCC(=O)NC1C(O)C(O)C(Nc2ncnc3nc[nH]c23)OC1C(O)CO (stereo not given),-84.4%,–
CC(C)COC(=O)c1ccccc1,10.3% [at 115 µM],–
COc1cc(=O)n(C)c2c(O)cccc12,1.86%,–
C=CC[C@]12C[C@@H](OC)C(=O)C=C1O[C@@H](c1ccc(OC)c(OC)c1)[C@H]2C,6.08%,–
CN(C)CCOc1ccc(-c2nc(-c3ccc4c(c3)CCC4=NO)c(-c3ccncc3)[nH]2)cc1,26.1%,–
C=C(C)[C@@H](O)COc1c2ccoc2cc2oc(=O)ccc12,-2.8%,–
C/C=C\C/C=C/CCCCCCCCOC(C)=O,-19.2% [at 115 µM],–
C[C@]12CCC(=O)C=C1CC[C@@H]1[C@H]2[C@@H](O)C[C@@]2(C)[C@H]1CC[C@]2(O)C(=O)CO,-29.3%,–
COc1cc(C(C)=O)cc(OC)c1O,4.15%,–
Cc1nc(Nc2n[nH]c3c2CN(C(=O)N[C@H](CN(C)C)c2ccccc2)C3(C)C)c2sccc2n1,–,7.69 µM (active)

SMILES,"activity change, negative = inhibition",Potency
OCCN1C[C@H](O)[C@@H](O)[C@H](O)[C@@H]1CO,-2.99%,–
C[C@@H]1O[C@@H](O[C@H]2[C@H](O)[C@@H](O)[C@H](Oc3c(-c4ccc(O)c(O)c4)oc4cc(O)cc(O)c4c3=O)O[C@@H]2CO)[C@H](O)[C@H](O)[C@H]1O,3.23%,–
COc1cc(/C=C/c2ccc(O)cc2)cc(OC)c1,-9.59%,–
CCCCOC(=O)C(C)OC(=O)CCC (stereo not given),-19.9% [at 115 µM],–
CCCSSCCC,0.103% [at 115 µM],–
C/C(=C\C(=O)O)CC(=O)O,-0.36%,–
NC1(C(=O)N[C@@H](CCO)c2ccc(Cl)cc2)CCN(c2ncnc3[nH]ccc23)CC1,–,0.968 µM (active)
CC(=O)Nc1ccccc1O,-17.3% [at 115 µM],–
O=C(Nc1ncc(SCCN2CCCC2)s1)[C@]1(c2ccc(S(=O)(=O)C3CC3)cc2)C[C@@H]1C1CCCCC1,3.78%,–
CC(C)=CCc1c(-c2ccc(O)cc2O)oc2cc3c(c(O)c2c1=O)C=CC(C)(C)O3,-0.5%,–
CCCCCCC[C@@H](C/C=C/CCC(=O)N(C)C/C(=C/Cl)C/C(=C\C(=O)N1CC(OC)=CC1=O)OC)OC,36.3%,–
C=C[C@@]1(C)CCC(/C(C)=C/C=C/C(C)(C)O)C[C@@H]1C(=C)C (stereo not given in full),-2.36%,–
C[C@]12CCC3=C4CCC(=O)C=C4CC[C@@H]3[C@H]1CC[C@@]2(O)CC#N,-10.1%,–
CCOC(=O)c1cccc(C(=O)OCC)n1,-4.71%,–
CC12CCC(=O)C=C1C(O)CC1C2CCC2(C)C1CCC2(O)C(=O)CO (stereo not given),5.27%,–
Nc1nc2c(ncn2[C@@H]2O[C@H](COP(=O)(O)OP(=O)(O)O)[C@@H](O)[C@H]2O)c(=O)[nH]1,-5.01%,–
C[C@H]1[C@H](C)CC[C@]2(C(=O)O)CC[C@]3(C)C(=CC[C@@H]4[C@@]5(C)C[C@@H](O)[C@H](O)C(C)(C)[C@@H]5CC[C@]43C)[C@H]12,5.38%,–
CC(=O)N1CCN(c2ccc(OCc3nn(C)c(C)c3-c3cccc4c(CCCOc5cc(C)c(Cl)c(C)c5)c(C(=O)O)n(Cc5cccnc5)c34)cc2)CC1,30.7%,–
C[C@]1(CC/C(=C/CO)CO)[C@H](CO)CC[C@@]23COC(=O)C2=CCC[C@@H]31,-6.63%,–
Nc1nc(Nc2ccccc2)nc2c1ncn2[C@@H]1O[C@H](CO)[C@@H](O)[C@H]1O,8.51%,–
